Measured values: paper PMC5540273 (PLoS ONE, 2017)

Test system: CDK3
Conditions: concentration: 1 μM, replicates: in singlicate; n = 1
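Also: KINOMEscan kinase panel screen.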

Compound	%Inh [%]
COc1cccc(C(=O)Nc2cccc(Oc3ccc4nc(NC(=O)C5CC5)cn4n3)c2)c1	0
Cl.Cl.NCC(NC(=O)c1cc(-c2ccccc2)c(-c2ccnc3[nH]ccc23)s1)c1ccccc1 (stereo not shown) [GSK1321561]	8
CC(=O)Nc1nc2cnc(Nc3cc(NC(=O)c4cccc(C5(C#N)CC5)c4Cl)ccc3C)nc2s1	0
COc1cccc(NC(=O)NC2CCN(c3ccnc(Nc4cc(OC)c(OC)c(OC)c4)n3)C2)c1 (stereo not shown) [GSK1379763]	21
COc1cc2c(cc1OCCN1CCNCC1)ncc1c3ccc(C#N)cc3[nH]c21	17
CSc1cccc2c(-c3ccncn3)c(-c3ccc(F)cc3)nn12 [GW514786]	9
Cn1cc(-c2ccc3c(c2)CCN3C(=O)Cc2cccc(Cl)c2)c2c(N)ncnc21 [GSK2606590]	7
CCS(=O)(=O)c1ccc(OC)c(Nc2nccc(-c3c(-c4cccc(NC(=O)c5c(F)cccc5F)c4)nn4ncccc34)n2)c1 [GSK326180]	7
CCn1c(-c2nonc2N)nc2c(C#CC(C)(C)O)ncc(OCCCCN)c21.O=C(O)C(F)(F)F.O=C(O)C(F)(F)F [GSK507274]	16
O=C(Nc1cccc(-c2nn3ccccc3c2-c2ccnc(Nc3cccc(C(F)(F)F)c3)n2)c1)c1c(F)cccc1F [GSK292658]	1
CN(c1ccc(NC(=O)Nc2cc(C(F)(F)F)ccc2F)cc1)c1ccnc(Nc2ccc(S(N)(=O)=O)cc2)n1 [GW809893]	99
COc1cc(Nc2ncc3c(C)nc(-c4cc5ccccc5[nH]4)n3n2)cc(OC)c1OC [GW869516]	31
Cc1ccc(C)c(NC(=O)NC2CCN(c3ccnc(Nc4ccc(F)cc4)n3)C2)c1 (stereo not shown) [GSK1379720]	10
c1ccc(Oc2ccc(Nc3ccnc4cc(-c5ccc(CNCCN6CCOCC6)o5)ccc34)cc2)nc1 [GW567145]	0
COc1cc(Nc2nccc(-c3c(-c4cccc(NC(=O)c5c(F)cccc5F)c4)nn4ncccc34)n2)cc(OC)c1OC [GSK327238]	4
COc1cc(Nc2nccc(N3CCC(NC(=O)Nc4cccc(C(C)=O)c4)C3)n2)cc(OC)c1OC (stereo not shown) [GSK1379753]	11
Cl.Cl.NCC(NCc1ccc(-c2ccnc3[nH]ccc23)s1)c1ccccc1 (stereo not shown) [GSK1321565]	0
Oc1cc(Nc2ccnc3cc(I)ccc23)ccc1F [GW552771]	0
Cc1ccc(C(=O)Nc2ccc(Nc3ccnc4cc(-c5nccs5)ccc34)cc2O)cc1.Cl [GW494702]	8

Compound	%Inh [%]
C[C@@H]1CC[C@@H](C(=O)Nc2ccccc2)CN1c1cc(-c2ccc3c(N)n[nH]c3c2)nc(N)n1 [GSK2286062]	0
Nc1ncc(-c2cccnc2)c2scc(-c3ccc4c(c3)CCN4C(=O)Cc3ccccc3)c12 [GSK683281]	21
Cl.c1ccc(-c2ccc3c(Nc4ccc5[nH]ccc5c4)ccnc3c2)nc1 [GW440138]	0
CCn1c(-c2nonc2N)nc2c(C#CC(C)(C)O)nc(OC[C@H](N)c3ccccc3)cc21 [GSK943949]	0
Cn1cc(-c2ccc3c(c2)CCN3C(=O)Cc2cccc(F)c2)c2c(N)ncnc21 [GSK2603358]	7
O=C(Nc1cccc(-c2nn3ncccc3c2-c2ccnc(Nc3ccccc3)n2)c1)c1c(F)cccc1F [GSK198271]	8
COc1cc(Nc2nccc(-c3c(-c4cccc(NC(=O)c5c(F)cccc5F)c4)nn4ccccc34)n2)cc(OC)c1OC [GSK323521]	21
FC(F)(F)c1ccc(/C=C/c2cncnc2Nc2ccc3[nH]c(Cc4ccccc4)nc3c2)cc1 [GW709199]	50
CC(C)(C)c1ccc2nccc(Nc3cccc(O)c3)c2c1 [GW856795]	0
CCc1ccc(-c2ccc3c(c2)-c2c(cnn2C)S(=O)(=O)N3C)cc1	0
COc1cccc(C2=C(Nc3ccc(Cl)c(C(=O)O)c3)C(=O)NC2=O)c1 [SB-390769]	25
NCCCC(NC(=O)c1cc(Br)c(-c2ccnc3[nH]ccc23)s1)c1ccccc1.O=C(O)C(F)(F)F.O=C(O)C(F)(F)F (stereo not shown) [GSK1287544]	10
COC(=O)Nc1nc2ccc(Oc3ccc(NC(=O)Nc4cc(C(F)(F)F)ccc4F)cc3)cc2n1C.Cl [GW692089]	0
CC(C)c1nc(-c2cccc(NS(=O)(=O)c3c(F)cccc3F)c2F)c(-c2ccnc(Nc3ccc(N4CCOCC4)nc3)n2)s1 [GSK2008607]	99.5
COCCOCCOc1cc2ncc3c4ccc(C#N)cc4[nH]c3c2cc1OC	15
Fc1ccc(-c2ncn(C3CCNCC3)c2-c2ccnc(Oc3ccc(-c4ccccc4)cc3)n2)cc1 [SB-245391]	26
c1ccc(-c2cnc3nccnn23)cc1 [AH20685]	2
COc1cccc(-c2ccc3c(NC(=O)C4CC4)n[nH]c3n2)c1 [SB-710903]	41
